According to PubChem BioAssay AID504850 (National Center for Advancing Translational Sciences (NCATS), 2011):
Hit rate of the full screen: of about 2,300 compounds, about 1,200 (52%) were called active. Roughly 34% stayed inconclusive and do not appear here. The set was probably picked from earlier hits. This is one part of the list. Unmarked numbers belong to inactive results. The call rests on the fitted dose curve; in most records, active means well fitted inhibition curve with a large enough effect; inconclusive means small, poorly fitted or top-dose-only effect, or effect the other way; inactive means no such curve, though single readings can be large or run the other way.

experiment: Confirmation screen for delayed death inhibitors of the malarial parasite plastid, 48 hour incubation; further: nearly all actives have a fitted effect of over 65% in size; settings: P. falciparum-infected erythrocytes, luciferase growth; series mostly up to 28.7 µM; activity change, negative = inhibition: at the top concentration
In short: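 Single-generation (48 h, 37 C) exposure of integrated firefly luciferase-reporter P. falciparum in red cells, 0.1% parasitemia at 2% hematocrit, Albumax-supplemented RPMI. Falling luciferase signal marks parasite growth inhibition.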
On the % scale 0 is the no-effect control and ±100 the full control effect; potency means the concentration at half of the fitted maximal effect.

SMILES | Potency | activity change, negative = inhibition
O=C(Nc1ccc2c(c1)CCCN2C(=O)c1ccco1)c1cc([N+](=O)[O-])ccc1Cl | 12.6 µM (active) | –
N#C/C(=C\C=C\c1ccccc1[N+](=O)[O-])C(=O)NC1CCCCC1 | 4.47 µM (active) | –
Cc1cc(C)cc(-n2c3nc4ccccc4nc3c3c(=O)n(Cc4ccco4)cnc32)c1 | 12.6 µM (active) | –
CCC1CCC(C(=O)NC(CCSC)C(=O)NCCN(CC(C)C)CC(C)C)CC1 (configuration not stated) | 12.6 µM (active) | –
COc1ccc(/C=C/C(=O)c2ccccc2)cc1Cn1nnc2ccccc21 | 10 µM (active) | –
O=C(Nn1c(COc2ccccc2)nc2ccccc2c1=O)C(Cl)(Cl)Cl | – | -23.8%
Cc1ccc(-c2nn(C(C)(C)C)c3ncnc(N)c23)cc1 | 5.62 µM (active) | –
CCOC(=O)C1CCCN(C(=O)c2cc3cc4ccc(OC)cc4nc3o2)C1 (configuration not stated) | 11.2 µM (active) | –
CCN(CC)CCn1c2c(c(SCC(=O)Nc3nc4ccccc4s3)nc1=O)CCCC2 | 7.08 µM (active) | –
OC(c1ccccc1)(c1ccccc1)C1CCN(C(=S)NCCc2ccccc2)CC1 | 11.2 µM (active) | –
COc1ccc(NC(=O)c2c(-c3c(Cl)cccc3Cl)noc2C)c(OC)c1 | 3.16 µM (active) | –
O=C(Nc1ccc(N2CCN(C(=O)c3cccs3)CC2)cc1)c1ccc([N+](=O)[O-])o1 | 3.55 µM (active) | –
O=C(O)c1cc(-c2ccc3ccccc3c2)nc2ccc(F)cc12 | – | -26.3%
Cc1onc(-c2c(F)cccc2Cl)c1C(=O)N1CCCCC1 | – | -20.1%
CCOC(=O)c1ccc2c(c1)n(CC)c(/C=C/N(C)c1ccccc1)[n+]2CC | 0.447 µM (active) | –
Cn1cnc([N+](=O)[O-])c1Sc1ccc(Br)cc1 | – | -13.9%
CN(C)CCn1c(=O)n(Cc2ccco2)c(=O)c2c3c(sc21)CCCCC3 | 12.6 µM (active) | –
CCCCOc1ccc(N2C(N)=NC(N)=NC23CCCCC3)cc1 | 2 µM (active) | –
O=C(/C=C/c1ccc(Cl)c(Cl)c1)NCCCn1ccnc1 | 15.8 µM (active) | –
O=C(NC1CCCC1)C1CC(=O)N(CCc2ccccc2)C1 (configuration not stated) | – | -10.8%
O=C(c1ccc(Cl)cc1)C(CN1CCCC1)c1ccccc1 (configuration not stated) | 10 µM (active) | –
NC1=NC[C@@H](Cc2ccc(O)cc2)N1CCc1cccc(F)c1 | 10 µM (active) | –
CN(C)c1ccc(NC(=S)NC23CC4CC(CC(C4)C2)C3)cc1 | 12.6 µM (active) | –

SMILES | Potency | activity change, negative = inhibition
COc1ccc(-c2cc(C)no2)cc1S(=O)(=O)Nc1cccc(CN2CCCC2)c1 | 14.1 µM (active) | –
Cn1ccc(=Nc2ccc(NC(=O)c3ccc(N=c4ccn(C)c5ccc([N+](=O)[O-])cc45)cc3)cc2)cc1 | 0.199 µM (active) | –
N#Cc1cccc(NC(=O)Cn2c3[n+](c4ccc(C(F)(F)F)cc42)CCCCC3)c1 | 4.47 µM (active) | –
CC[n+]1ccccc1/C=C/c1ccc(N(C)C)cc1 | 2.24 µM (active) | –
O=C(NC1CCCCC1)N1CCN(c2ccc([N+](=O)[O-])cc2)CC1 | 11.2 µM (active) | –
COc1cc(/C=C/C(=O)Nc2cccnc2)cc(OC)c1OC | 14.1 µM (active) | –
CC(=O)Nc1ccc(Nc2nnc(-c3ccc(C)c(S(=O)(=O)NCC4CCCO4)c3)c3ccccc23)cc1 (configuration not stated) | – | -0.717%
O=C(O)CCNS(=O)(=O)c1cccc(Br)c1 | – | -11.5%
CCOC(=O)c1cc(-c2ccc(C)cc2)n(CCC(=O)NCCN(C)C)c1C | 11.2 µM (active) | –
Cc1ccc(-c2cc(=O)c3ccc(F)cc3[nH]2)cc1 | 5.01 µM (active) | –
Cc1ccccc1NC(=O)CCCn1nc(C)c2c(C)n(-c3ccccc3)nc2c1=O | 10 µM (active) | –
CCCc1ccc(C(=O)NC(=O)c2ccccc2O)cc1 | 0.501 µM (active) | –
Cc1cc(C)cc(NC(=O)c2cccnc2)c1 | – | -20.6%
COc1ccc(Nc2nnc(-c3ccccc3)c3ccccc23)cc1C(=O)N1CCCCC1 | 7.94 µM (active) | –
Cc1ccc(-c2nnc(SCC(=O)N/N=C/c3cccs3)n2-c2ccc(C)cc2)cc1 | 11.2 µM (active) | –
CNC(=S)N(CCc1c(C)[nH]c2ccc(Cl)cc12)Cc1cccnc1 | 14.1 µM (active) | –
Cc1ccccc1-c1nnc(NC(=O)c2ccc(N3C(=O)CCC3=O)cc2)s1 | 14.1 µM (active) | –
CCOc1ccc(-c2c(C(=O)N/N=C/c3ccc(OC(C)C)cc3)nnn2-c2nonc2N)cc1 | 15.8 µM (active) | –
Cc1cc(Cl)cc(C)c1OCCn1ccnc1 | 12.6 µM (active) | –
O=C(N[C@@H](Cc1ccccc1)C(=O)CCl)OCc1ccccc1 | – | 2.15%
CCCSc1ccc(-c2nn(-c3ccccc3)cc2/C=C(/C#N)C(=O)NCCCOC)cc1 | 5.62 µM (active) | –
O=C(c1ccco1)N1CCN(C(=O)C2CCCc3c2[nH]c2ccc(Cl)cc32)CC1 (configuration not stated) | 14.1 µM (active) | –
COCCN(C(=O)c1ccccc1F)c1nnc(-c2ccc(OC)cc2)s1 | 10 µM (active) | –

SMILES | Potency | activity change, negative = inhibition
O=C1c2cc([N+](=O)[O-])cc3cc([N+](=O)[O-])cc(c23)C(=O)N1c1ccccn1 | 14.1 µM (active) | –
C=CCNC(=O)CSc1nc2sc3c(c2c(=O)n1CCCOC)CCC3 | 12.6 µM (active) | –
Nc1cccc2c1C(=O)N(C(=O)/C=C/c1ccc(F)cc1)C2=O | – | -27.2%
COc1ccc(-c2cc(-c3ccccc3)nc(SC(C)C(=O)O)c2C#N)cc1 (configuration not stated) | 14.1 µM (active) | –
O=C(Nc1ccc(N2CCN(C(=O)c3ccco3)CC2)cc1)c1ccc(F)cc1 | 11.2 µM (active) | –
Cc1cc(C)n(Cc2ccc(C(=O)N/N=C/c3ccc(-c4ccc([N+](=O)[O-])cc4)o3)o2)n1 | 8.91 µM (active) | –
Cc1ccc(Oc2nc3ccccn3c(=O)c2/C=C(\C#N)C(=O)NC2CCS(=O)(=O)C2)c(C)c1 (configuration not stated) | 12.6 µM (active) | –
O=C(c1ccccc1)N1CCCC(c2ccc(Cl)cc2)=N1 | 15.8 µM (active) | –
CC[C@@H](C)C(NC(=O)OC(C)(C)C)c1cn([C@@H](Cc2ccc(O)cc2)C(=O)N2CCN(C(=O)OC(C)(C)C)CC2)nn1 (some centres not stated) | 12.6 µM (active) | –
O=C(Nc1cccc(S(=O)(=O)NCc2ccco2)c1)c1cc(-c2ccc(F)cc2)nc2ccccc12 | – | -0.526%
CCN1CCC(Nc2ccnc3cc(Cl)ccc23)CC1 | 0.126 µM (active) | –
CCC(=O)N1CCc2cc(S(=O)(=O)N3CCCCCC3)ccc21 | 12.6 µM (active) | –
Cc1ccccc1-n1nc2c(c1NC(=O)C1CCCC1)CS(=O)(=O)C2 | – | -20.1%
COc1ccc(Nc2nnc(-c3ccc(C)cc3)c3ccccc23)cc1C(=O)N1CCCCC1 | 2.51 µM (active) | –
CC(=O)Nc1ccc(NC(=O)c2ccc(C3SCC(=O)N3CCc3ccccc3)cc2)cc1 (configuration not stated) | 8.91 µM (active) | –
COc1ccc(CCC(C)N2CCC(Oc3ccc(C(=O)N4CCCC4)cc3)CC2)cc1 (configuration not stated) | 12.6 µM (active) | –
CC[C@@H](C)C(NC(=O)OC(C)(C)C)c1cn([C@@H](CCCCNC(=O)OC(C)(C)C)C(=O)N2CCN(C(=O)OC(C)(C)C)CC2)nn1 (some centres not stated) | 2 µM (active) | –
CCCCCn1c(=O)c2ccccc2n2c(CCl)nnc12 | 10 µM (active) | –
COc1ccc(Cc2nc3ccc(C(=O)NCCc4ccccn4)cc3o2)cc1OC | 14.1 µM (active) | –
CC(C)(C)c1cc(NC(=O)CCl)n(-c2ccccc2)n1 | 12.6 µM (active) | –
CCC(C(=O)O)C1OC(C(C)C(O)C(C)C(=O)C(CC)C2OC3(C=CC(O)C4(CCC(C)(C5CCC(O)(CC)C(C)O5)O4)O3)C(C)CC2C)C(C)CC1C (configuration not stated) | 0.251 µM (active) | –
CC1CN(C(=O)N2c3ccccc3Sc3ccccc32)CC(C)O1 (configuration not stated) | 14.1 µM (active) | –
COc1ccccc1-c1coc2cc(OC(=O)N3CCOCC3)ccc2c1=O | – | 7.66%

SMILES | Potency | activity change, negative = inhibition
CCOc1ccccc1NC(=O)C(CC)Sc1nc2ccsc2c(=O)n1CCC(=O)O (configuration not stated) | 12.6 µM (active) | –
Cc1[nH]c2ccccc2c1/C=N/NC(=O)CNC(=O)Cc1ccccc1 | – | -4.95%
COCCn1c(C)cc(C(=O)CSc2cc(C)c3ccc(OC)cc3n2)c1C | 12.6 µM (active) | –
CC1=Nc2cc(C(=O)N3CCCC3)ccc2Sc2ccc(C)cc21 | 5.62 µM (active) | –
O=C(CCl)c1ccc2c(c1)CCN2C(=O)C1CCCCC1 | 11.2 µM (active) | –
CCOC(=O)c1c(-c2ccc(C)cc2C)csc1NC(=O)CSc1nnnn1C | 4.47 µM (active) | –
CCN(CC)Cc1cc2[nH]c3c4ccc(Cl)cc4ncc3c2cc1OC | 0.178 µM (active) | –
CCOC(=O)C1CCN(C(=O)C(=O)Nc2ccc3nc4n(c(=O)c3c2)CCCCC4)CC1 | 14.1 µM (active) | –
CCO[C@H]1OC(C(=O)N2CCN(Cc3ccc4c(c3)OCO4)CC2)=C[C@@H](c2ccc(C(F)(F)F)cc2)[C@@H]1CCCO | 3.55 µM (active) | –
Cc1nn2c(Nc3ccccc3)c3c(nc2c1-c1ccccc1)CCC3 | 15.8 µM (active) | –
COc1cc([N+](=O)[O-])c(OC)cc1SCc1n[nH]c(=S)n1-c1ccc(F)cc1 | 14.1 µM (active) | –
Cc1ccccc1-c1cc(C(=O)n2cccn2)c2cc(Cl)ccc2n1 | – | -11%
Cc1ccc2c(CN(C)Cc3cccc(Cl)c3)cc(=O)oc2c1C | – | -20.7%
Cc1cc([N+](=O)[O-])ccc1NC(=O)CSc1nncn1-c1cccnc1 | – | -17.8%
O=C(Nc1ccccc1)N1CCC(O)(c2cccc(C(F)(F)F)c2)CC1 | 11.2 µM (active) | –
O=C(COc1ccccc1Cl)NC(=S)N1CCc2ccccc21 | 12.6 µM (active) | –
C[C@H](NC(=O)c1nc[nH]c1C(=O)N[C@H](C)c1ccccc1)C(=O)OCc1ccccc1 | – | -22.9%
Cn1c(Cc2cccc3ccccc23)nnc1SCc1ccc([N+](=O)[O-])cc1 | 14.1 µM (active) | –
N#CC(C#N)=C1C=CC=CN1/C(=C\c1ccco1)C(=O)c1ccc(Br)cc1 | 15.8 µM (active) | –
CCCN1CCC(NC(=O)CC2C(=O)NCCN2Cc2cccc(OC)c2)CC1 (configuration not stated) | – | -4.3%
CCOc1ccc2c(c1)sc(N)[n+]2Cc1cc(C)cc2cccnc12 | 5.62 µM (active) | –
Cc1ccc(Cl)cc1Nc1nc(-c2sc(NC(=O)C(C)(C)C)nc2C)cs1 | 5.01 µM (active) | –
CCN1CCN(Cc2c(O)ccc3c2O/C(=C\C=C\c2ccccc2)C3=O)CC1 | 3.98 µM (active) | –
